Hits are enriched below; roughly 9.3% of the tested compounds scored in any of these assays.
Rab9 prom act = qHTS Assay for Rab9 Promoter Activators; actives 2.8% (n = 320,000); Potency, µM (series often up to 9.22 µM), without a hit: top-dose activation, negative = inhibition, actives largely listed as activators; Huh7 Rab9 promoter-luciferase reporter, luminescence, 24 h; note: % of control where 0% means no effect; nearly all actives have a fitted effect of over 60% in size
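Huh7 reporter line, Rab9 promoter upstream of luciferase. Compound exposure 24 h at 37 °C in reduced-serum medium with 10% FBS. Read-out: luminescence.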
SMN2 splice up = qHTS Assay for Enhancers of SMN2 Splice Variant Expression; Potency, µM (titrated, usually from 46.1 µM), inactives show at the highest dose activity change, positive = activation, most hits filed as activators; HEK293 SMN2-luciferase splicing reporter, luminescence, 30-36 h; actives 2.8% (n = 210,000); note: % of control where 0% means no effect; nearly all actives have a fitted effect of over 55% in size
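HEK293 cells carry an SMN2 minigene-luciferase reporter in which exon 7 inclusion puts luciferase in frame. Cells were seeded at 2000 cells/well, attached for 10-12 hours, then exposed to compounds for 30-36 hours at 37C before ONE-Glo luminescence.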
NPC1 prom act = qHTS Assay for NPC1 Promoter Activators; Huh7 NPC1 promoter luciferase reporter, 24 h; Potency, µM (series often up to 9.22 µM), without a hit: at the top dose activation, most hits filed as activators; actives 2.4% (n = 320,000); note: % of control where 0% means no effect; nearly all actives have a fitted effect of over 60% in size
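Luciferase expression driven by the NPC1 promoter was measured in stably transfected Huh7 cells after a 24 h compound incubation, using a luciferase reagent and a luminescence read.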
ELG1 genotoxic = qHTS screen for small molecules that induce genotoxicity in human embryonic kidney (HEK293T) cells expressing luciferase-tagged ELG1. HEK293T ELG1-luciferase reporter, luminescence, 16 h. Potency, µM (top dose mostly 46 µM), for inactives: at the top dose activity change, positive = activation, usual class: activators. actives 1.3% (n = 330,000). AID 504466, 2011; note: % of control where 0% means no effect; nearly all actives have a fitted effect of over 60% in size
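Genotoxic stress is detected as increased luminescence from luciferase-tagged ELG1 in HEK293T cells, measured with ONE-Glo after a 16 hr treatment at 37 °C.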
ELG1 repair inh = qHTS screen for small molecules that inhibit ELG1-dependent DNA repair in human embryonic kidney (HEK293T) cells expressing luciferase-tagged ELG1; HEK293T ELG1-luciferase reporter, luminescence, 16 h; DNA damage induced by 5-fluorouridine; Potency, µM (series often up to 46.1 µM), for inactives: at the highest dose activity change, negative = inhibition, usual class: inhibitors; actives 2.3% (n = 330,000); AID 504467, 2011; note: % is set by controls: 0 for no effect and ±100 for the full control effect; nearly all actives have a fitted effect of over 55% in size
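Quantitative HTS, concentration-response format. 2,000 cells/well co-treated with 5-fluorouridine and compound, 16 hr in 5% CO2 at 37 °C; ONE-Glo luminescence read after 30 min.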
FLuc counter = qHTS profiling assay for firefly luciferase inhibitor/activator using purifed enzyme and Km concentrations of substrates (counterscreen for miR-21 project); Luciferin 4-monooxygenase (Photinus pyralis), P08659; purified FLuc, Km substrates, luminescence inhibition; Potency, µM (top dose mostly 57.5 µM), for inactives: at the highest dose activity change, negative = inhibition, hits mostly inhibitors; actives 6.9% (n = 360,000);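 note: plate controls were vehicle for no effect and reference inhibitor for full effect; nearly all actives have a fitted effect of over 55% in size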
Target sequence (P08659 whole entry, looked up): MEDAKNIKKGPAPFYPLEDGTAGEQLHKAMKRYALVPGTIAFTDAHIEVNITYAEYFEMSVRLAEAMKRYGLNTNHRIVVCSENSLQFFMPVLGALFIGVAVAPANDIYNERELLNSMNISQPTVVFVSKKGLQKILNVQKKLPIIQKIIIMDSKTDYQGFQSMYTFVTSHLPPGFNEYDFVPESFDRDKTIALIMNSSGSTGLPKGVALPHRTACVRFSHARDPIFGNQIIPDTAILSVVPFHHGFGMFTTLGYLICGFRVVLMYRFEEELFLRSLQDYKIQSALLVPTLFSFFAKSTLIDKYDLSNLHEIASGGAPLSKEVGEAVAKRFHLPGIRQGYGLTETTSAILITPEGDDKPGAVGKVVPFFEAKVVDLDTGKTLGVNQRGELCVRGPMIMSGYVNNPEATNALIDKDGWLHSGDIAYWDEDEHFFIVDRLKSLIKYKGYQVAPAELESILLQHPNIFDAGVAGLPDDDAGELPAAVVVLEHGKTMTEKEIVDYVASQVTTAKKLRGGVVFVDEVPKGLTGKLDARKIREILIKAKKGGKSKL
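Purified P. pyralis luciferase (10nM final) with 10uM D-luciferin and 10uM ATP (Km levels) in 50mM Tris acetate pH 7.5, 10mM Mg acetate, 0.01% Tween-20, 0.05% BSA; qHTS 6-point titration, ~60 µM downward; luminescence read.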
An asterisk follows results filed as active; ? = inconclusive; . = no result given; [ ] = remark or other dose. Calls come from the whole dose curve; as a rule, active = well fitted curve in the direction sought with a large enough effect; inconclusive = small, poorly fitted or top-dose-only effect, or another doubt; inactive = no such curve, though single readings can be large; an effect the other way counts as inactive or inconclusive. Potency is the fitted concentration of half-maximal effect.

SMILES	Rab9 prom act	SMN2 splice up	NPC1 prom act	ELG1 genotoxic	ELG1 repair inh	FLuc counter
CC(=O)Nc1cccc(-c2nc3ccccc3c(=O)o2)c1	-3%	-5%	0%	0%	10%	-7%
O=C(NCc1ccco1)c1ccc(Cn2c(SCc3ccccc3)nc3cccnc32)cc1	.	.	.	.	.	6.7µM*
COc1ccc(CCNC(=O)C(=O)NCC2OCCCN2S(=O)(=O)c2cc(C)ccc2C)cc1 (centres undefined)	-9%	.	3%	-18%	?	1%
COc1ccc(C(=O)N=c2sc3ccccc3n2C)cc1	2.5µM*	2.5µM*	3.2µM*	?	?	1.7µM*
COc1cc(NC(=O)CN(C)S(=O)(=O)c2ccc3c(c2)CCCC(=O)N3)cc(OC)c1OC	.	.	.	.	.	-12%
COC(=O)CSC(C(=O)Nc1ccc(C)c(C)c1)c1ccccc1 (centres undefined)	10%	9%	-5%	6%	?	17µM*
Cc1cc(N/N=C/c2ccc(N(C)C)cc2)nc(NCc2ccccc2)n1	-12%	.	2%	-12%	?	11µM*
COc1ccc(NC(=O)c2ccc(OCC3CCCO3)cc2)cc1Cl (centres undefined)	?	.	?	7%	?	2.4µM*
CSc1ccc(-c2nnn(Cc3ccccn3)n2)cc1	2.5µM*	?	4µM*	?	?	12µM*
COc1cc2c3nnc(-c4ccc(F)cc4)c-3cn(Cc3cccc(F)c3)c2cc1OC	-7%	11%	-6%	?	0%	-1%
COc1ccccc1-n1c(SCC(=O)N2CCCCC2)nc2cccnc21	3%	-3%	0%	0%	-7%	0%
CCN1C(=O)c2cccc3c(NC(=O)c4ccc(S(=O)(=O)N(C)C)cc4)ccc1c23	-6%	13µM*	-5%	16%	9%	-8%
CSc1ncccc1C(=O)Nc1cc(C)ccn1	5%	.	5%	5%	14%	2%
COc1cccc(NC(=O)CN(C)C(=O)/C=C/c2cn(Cc3ccccc3)nc2-c2cccnc2)c1	-3%	.	-1%	1%	15µM*	0%
CC1Cc2ccccc2N1C(=O)CSc1ncc(-c2ccc(F)cc2)n1C (centres undefined)	1.1µM*	13µM*	3.5µM*	?	?	1.9µM*
COc1ccc(-c2cc(C(=O)N3CCCCCC3)c3cc(C)ccc3n2)cc1	5%	.	-6%	-3%	8%	12µM*
C#CC(C)(C)NS(=O)(=O)c1cc(-c2nnc(Nc3ccc(C)cc3)c3ccccc23)ccc1C	.	9%	.	.	.	2.7µM*
COc1cccc2cc(-c3nnc(-c4ccccc4)o3)c(=O)oc12	0.5µM*	11µM*	0.5µM*	?	?	0.21µM*
O=C1OC(c2ccc3c(c2)OCO3)N(C(=O)c2ccc(Cl)c(Cl)c2)c2ccccc21 (centres undefined)	3.2µM*	13µM*	?	?	?	-1%
COc1ccc(/C=N/NC(=O)c2ccc(-n3cnnn3)cc2)cc1	-4%	.	0%	-1%	-9%	11µM*
COc1ccc(OCCCn2c(=O)oc3ccc(C)cc32)cc1	.	?	.	.	.	-10%
COc1ccc(-n2nc(C(=O)NCC(=O)N3CCN(Cc4ccccc4)CC3)c3ccccc3c2=O)cc1OC	-2%	.	0%	-5%	?	?
CC(C)[C@@H]1COC(c2cccc(C3=N[C@H](C(C)C)CO3)n2)=N1	2%	.	0%	-2%	11%	3%
CC1CCc2c(sc(NC(=O)c3ccc(Cl)cc3Cl)c2C#N)C1 (centres undefined)	.	0%	.	.	.	4%
Nc1nccc(/C=C/c2c(F)cccc2Cl)n1	?	?	23%	?	?	24µM*
SMILES	Rab9 prom act	SMN2 splice up	NPC1 prom act	ELG1 genotoxic	ELG1 repair inh	FLuc counter
COc1ccc(CNC(=O)C2CCC(CNS(=O)(=O)c3ccccc3)CC2)cc1 (centres undefined)	-1%	.	3%	-6%	?	-1%
COc1ccc(NC(=O)COC(=O)c2cc(OC)c(OC)c(OC)c2)c([N+](=O)[O-])c1	-6%	.	-4%	2%	-8%	-3%
CCOCCCN(C(=O)c1snc(C(N)=O)c1N)C(C(=O)NCCC(C)C)c1ccc(F)cc1 (centres undefined)	4%	.	1%	-4%	?	0%
O=C(CS(=O)(=O)c1nc(-c2ccc(Cl)cc2)cn1-c1ccccc1)Nc1ccc(F)cc1F	.	14µM*	.	.	.	21µM*
COc1cccc(C(=O)Nc2ccc(NC(=O)c3ccc(C(C)(C)C)cc3)cc2)c1	.	-14%	.	.	.	1%
CCOC(=O)c1ccc(NC(=O)Nc2ccc(Cl)cn2)cc1	1%	-1%	3%	0%	0%	-1%
CN=c1scc(C)n1/N=C/c1ccc2c(c1)OCO2	0.35µM*	4.5µM*	0.71µM*	0.65µM*	?	1.3µM*
CC(NC(=O)Cc1ccc(NC(=O)N2CCSc3ncccc32)cc1)c1ccccc1 (centres undefined)	.	.	.	.	.	6%
CN(C)c1ccc(C(C(=O)NCC2CCCO2)N(C(=O)c2snc(C(N)=O)c2N)c2ccc3c(c2)OCO3)cc1 (centres undefined)	-11%	.	-1%	0%	21µM*	1%
Cc1ccc2nc(NC(=O)CSCC(=O)OCC(=O)c3ccccc3)sc2c1	-32%	-26%	-21%	4%	10%	17µM*
O=C(c1ccc(Br)o1)N1CCCc2ccccc21	0%	2%	0%	1%	5%	-2%
CC(Nc1nc(-c2ccc3c(c2)NC(=O)CO3)cs1)c1ccccc1 (centres undefined)	12%	-13%	21%	-8%	?	?
COc1ccc2nc(NC(=O)CSC3=NCCS3)sc2c1	?	-7%	?	-1%	14%	17µM*
CN1CCN(c2ccccc2NC(=O)c2ccc(-c3cccc([N+](=O)[O-])c3)o2)CC1	1%	-1%	0%	-5%	?	1%
O=[N+]([O-])c1cc([N+](=O)[O-])c(Oc2c(F)cccc2F)cc1NN1CCCCC1	0%	.	-1%	3%	4%	-1%
COc1ccc(N2CCN(Cc3nc4ccsc4c(=O)[nH]3)CC2)cc1	-2%	5%	-4%	-1%	3%	-2%
CC(C)COC(=O)/C(C#N)=C\c1ccc(-c2ccccc2Cl)o1	.	-2%	.	.	.	?
O=C1/C(=C/c2ccc(O)cc2)CCc2ccc([N+](=O)[O-])cc21	-1%	8%	-6%	0%	?	-20%
N#Cc1ccccc1/C=N/Nc1nc(-c2ccccc2)c2cc(Cl)ccc2n1	-4%	9%	-3%	15%	0%	-1%
COc1ccc(NC(=O)c2c(N)no[n+]2[O-])c(OC)c1	9%	-11%	1%	3%	?	-2%
Oc1cccc2ccc(/C=C/c3c(F)cccc3Cl)nc12	4µM*	25µM*	?	15µM*	?	3µM*
